# According to ChEMBL document CHEMBL1961873, “Compounds: GSK PKIS; Assays: Nanosyn kinase panel” (2012):
# Experiments:
# [1] = biological target: T1, Tyrosine-protein kinase ITK/TSK (Homo sapiens) (UniProt Q08881); settings: at 1 µM;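 further: values are mean percent inhibition of ITK from the GSK PKIS screen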
# T1 sequence (whole entry): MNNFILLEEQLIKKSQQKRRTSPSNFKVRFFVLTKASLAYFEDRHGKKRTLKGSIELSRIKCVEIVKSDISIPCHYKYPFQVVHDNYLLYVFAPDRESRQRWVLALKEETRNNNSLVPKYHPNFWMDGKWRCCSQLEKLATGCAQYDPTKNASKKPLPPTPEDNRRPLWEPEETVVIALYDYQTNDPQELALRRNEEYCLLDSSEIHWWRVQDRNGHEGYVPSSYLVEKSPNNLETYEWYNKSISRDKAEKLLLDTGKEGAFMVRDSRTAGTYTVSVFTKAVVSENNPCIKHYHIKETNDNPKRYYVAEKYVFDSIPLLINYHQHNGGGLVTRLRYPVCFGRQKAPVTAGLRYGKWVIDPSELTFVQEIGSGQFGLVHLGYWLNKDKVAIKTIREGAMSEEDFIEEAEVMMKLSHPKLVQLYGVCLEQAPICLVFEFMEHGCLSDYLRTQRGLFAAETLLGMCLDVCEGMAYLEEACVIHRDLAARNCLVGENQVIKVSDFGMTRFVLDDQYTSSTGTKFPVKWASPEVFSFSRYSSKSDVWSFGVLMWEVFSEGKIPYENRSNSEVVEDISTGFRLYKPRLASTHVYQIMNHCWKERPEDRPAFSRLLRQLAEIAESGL
# [2] = biological target: Tyrosine-protein kinase JAK1 (Homo sapiens) (UniProt P23458); settings: at 0.1 µM
# [3] = biological target: Tyrosine-protein kinase JAK1 (Homo sapiens) (UniProt P23458); settings: at 1 µM
# [4] = biological target: Tyrosine-protein kinase JAK2 (Homo sapiens) (UniProt O60674); settings: at 0.1 µM
# [5] = biological target: Tyrosine-protein kinase JAK2 (Homo sapiens) (UniProt O60674); settings: at 1 µM
# [6] = biological target: T2, Tyrosine-protein kinase JAK3 (Homo sapiens) (UniProt P52333); settings: at 0.1 µM
# T2 sequence (whole entry): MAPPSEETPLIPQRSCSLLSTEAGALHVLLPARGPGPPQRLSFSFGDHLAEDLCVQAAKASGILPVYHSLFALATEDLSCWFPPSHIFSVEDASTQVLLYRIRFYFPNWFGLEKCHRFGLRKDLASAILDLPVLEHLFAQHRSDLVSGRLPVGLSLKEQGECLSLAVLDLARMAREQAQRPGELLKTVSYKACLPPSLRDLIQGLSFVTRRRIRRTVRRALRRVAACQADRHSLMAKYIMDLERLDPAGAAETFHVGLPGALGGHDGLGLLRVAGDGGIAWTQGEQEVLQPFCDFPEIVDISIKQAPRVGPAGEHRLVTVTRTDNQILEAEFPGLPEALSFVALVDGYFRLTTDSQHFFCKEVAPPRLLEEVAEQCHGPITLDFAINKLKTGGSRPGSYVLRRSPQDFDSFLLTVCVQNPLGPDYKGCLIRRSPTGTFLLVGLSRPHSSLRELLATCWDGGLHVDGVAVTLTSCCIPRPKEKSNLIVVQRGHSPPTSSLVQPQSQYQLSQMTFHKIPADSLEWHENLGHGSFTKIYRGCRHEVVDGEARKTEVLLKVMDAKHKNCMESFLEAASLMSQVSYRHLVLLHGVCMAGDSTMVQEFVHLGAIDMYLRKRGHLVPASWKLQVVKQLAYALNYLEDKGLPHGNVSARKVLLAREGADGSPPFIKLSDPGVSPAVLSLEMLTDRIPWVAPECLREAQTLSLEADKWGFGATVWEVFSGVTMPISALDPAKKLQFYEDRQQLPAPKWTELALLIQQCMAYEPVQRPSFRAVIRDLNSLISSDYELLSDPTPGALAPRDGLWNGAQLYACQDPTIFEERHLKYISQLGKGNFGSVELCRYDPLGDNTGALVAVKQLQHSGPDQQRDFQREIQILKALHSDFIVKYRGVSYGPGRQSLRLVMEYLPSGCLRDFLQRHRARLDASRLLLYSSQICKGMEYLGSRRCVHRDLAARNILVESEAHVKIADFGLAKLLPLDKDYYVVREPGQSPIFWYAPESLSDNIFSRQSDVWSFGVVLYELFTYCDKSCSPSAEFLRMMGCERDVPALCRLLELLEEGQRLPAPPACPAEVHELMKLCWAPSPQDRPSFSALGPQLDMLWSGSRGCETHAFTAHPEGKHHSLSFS
# [7] = biological target: T2, Tyrosine-protein kinase JAK3 (Homo sapiens); settings: at 1 µM
# [8] = biological target: Vascular endothelial growth factor receptor 2 (Homo sapiens) (UniProt P35968); settings: at 0.1 µM
# [9] = biological target: Vascular endothelial growth factor receptor 2 (Homo sapiens) (UniProt P35968); settings: at 1 µM
# [10] = biological target: Mast/stem cell growth factor receptor Kit (Homo sapiens) (UniProt P10721); settings: at 0.1 µM
# [11] = biological target: Mast/stem cell growth factor receptor Kit (Homo sapiens) (UniProt P10721); settings: at 1 µM
# [12] = tested on: Mast/stem cell growth factor receptor Kit (Homo sapiens), P10721 [D816V]; settings: at 0.1 µM
# [13] = tested on: Mast/stem cell growth factor receptor Kit (Homo sapiens), P10721 [D816V]; settings: at 1 µM
# [14] = tested on: Mast/stem cell growth factor receptor Kit (Homo sapiens), P10721 [T670I]; settings: at 0.1 µM
# [15] = tested on: Mast/stem cell growth factor receptor Kit (Homo sapiens), P10721 [T670I]; settings: at 1 µM
# [16] = tested on: Mast/stem cell growth factor receptor Kit (Homo sapiens), P10721 [V560G]; settings: at 0.1 µM
# [17] = tested on: Mast/stem cell growth factor receptor Kit (Homo sapiens), P10721 [V560G]; settings: at 1 µM
# [18] = biological target: Tyrosine-protein kinase Lck (Homo sapiens) (UniProt P06239); settings: at 0.1 µM
# [19] = biological target: Tyrosine-protein kinase Lck (Homo sapiens) (UniProt P06239); settings: at 1 µM
# [20] = biological target: Leukocyte tyrosine kinase receptor (Homo sapiens) (UniProt P29376); settings: at 0.1 µM
# Sequence of Leukocyte tyrosine kinase receptor (Homo sapiens) (P29376 whole entry): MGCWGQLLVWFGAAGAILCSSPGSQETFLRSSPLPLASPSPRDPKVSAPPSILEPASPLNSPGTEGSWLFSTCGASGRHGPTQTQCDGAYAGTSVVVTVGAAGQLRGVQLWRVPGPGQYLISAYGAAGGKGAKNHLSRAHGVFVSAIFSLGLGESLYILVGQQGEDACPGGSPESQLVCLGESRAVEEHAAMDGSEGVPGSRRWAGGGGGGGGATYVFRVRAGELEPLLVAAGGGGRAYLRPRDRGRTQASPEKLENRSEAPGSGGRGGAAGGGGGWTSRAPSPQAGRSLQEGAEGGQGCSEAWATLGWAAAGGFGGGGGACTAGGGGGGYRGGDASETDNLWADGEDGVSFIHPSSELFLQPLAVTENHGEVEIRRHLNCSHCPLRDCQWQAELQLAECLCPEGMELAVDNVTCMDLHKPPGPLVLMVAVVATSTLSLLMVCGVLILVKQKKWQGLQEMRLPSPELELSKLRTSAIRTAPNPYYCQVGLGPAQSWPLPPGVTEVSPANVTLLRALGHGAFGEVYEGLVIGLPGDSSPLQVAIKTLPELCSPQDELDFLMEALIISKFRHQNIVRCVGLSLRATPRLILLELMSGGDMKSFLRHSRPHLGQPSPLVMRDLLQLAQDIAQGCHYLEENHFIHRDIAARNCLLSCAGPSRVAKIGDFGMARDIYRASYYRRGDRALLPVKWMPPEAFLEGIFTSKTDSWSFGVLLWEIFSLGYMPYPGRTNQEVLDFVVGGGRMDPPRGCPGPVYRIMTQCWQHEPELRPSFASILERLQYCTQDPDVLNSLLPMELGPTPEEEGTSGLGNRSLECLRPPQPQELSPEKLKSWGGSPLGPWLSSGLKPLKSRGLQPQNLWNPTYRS
# Sequence of Tyrosine-protein kinase JAK2 (Homo sapiens) (O60674 whole entry): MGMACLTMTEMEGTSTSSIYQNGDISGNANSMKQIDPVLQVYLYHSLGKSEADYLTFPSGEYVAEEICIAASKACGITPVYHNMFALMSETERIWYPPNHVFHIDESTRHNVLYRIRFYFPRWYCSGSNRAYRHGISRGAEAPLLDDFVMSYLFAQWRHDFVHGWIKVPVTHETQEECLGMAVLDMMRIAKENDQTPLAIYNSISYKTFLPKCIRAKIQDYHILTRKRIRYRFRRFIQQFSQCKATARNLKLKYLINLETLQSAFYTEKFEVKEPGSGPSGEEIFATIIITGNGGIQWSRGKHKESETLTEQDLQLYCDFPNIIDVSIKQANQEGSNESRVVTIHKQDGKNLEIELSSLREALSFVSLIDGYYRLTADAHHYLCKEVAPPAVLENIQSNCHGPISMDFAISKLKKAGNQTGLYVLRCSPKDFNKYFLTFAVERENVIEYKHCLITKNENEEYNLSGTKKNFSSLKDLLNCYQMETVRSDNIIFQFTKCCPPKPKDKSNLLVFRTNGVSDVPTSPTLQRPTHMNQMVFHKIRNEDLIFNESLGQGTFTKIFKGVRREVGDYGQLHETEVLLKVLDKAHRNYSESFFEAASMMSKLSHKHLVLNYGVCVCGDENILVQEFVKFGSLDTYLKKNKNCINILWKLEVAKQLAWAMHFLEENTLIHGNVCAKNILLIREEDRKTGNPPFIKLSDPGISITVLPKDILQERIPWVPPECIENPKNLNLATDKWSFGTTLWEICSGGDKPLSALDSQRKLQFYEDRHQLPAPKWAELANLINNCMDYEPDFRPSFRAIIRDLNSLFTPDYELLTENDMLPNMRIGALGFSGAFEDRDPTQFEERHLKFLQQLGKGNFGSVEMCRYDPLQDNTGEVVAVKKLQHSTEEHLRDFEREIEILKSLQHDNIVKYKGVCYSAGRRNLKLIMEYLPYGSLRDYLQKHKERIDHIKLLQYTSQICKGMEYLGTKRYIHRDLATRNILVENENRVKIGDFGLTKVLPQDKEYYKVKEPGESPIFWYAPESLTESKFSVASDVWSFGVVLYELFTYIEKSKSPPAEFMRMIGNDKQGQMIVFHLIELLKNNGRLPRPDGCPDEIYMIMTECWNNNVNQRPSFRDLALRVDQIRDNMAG
# Sequence of Tyrosine-protein kinase Lck (Homo sapiens) (P06239 2-509 limits assumed): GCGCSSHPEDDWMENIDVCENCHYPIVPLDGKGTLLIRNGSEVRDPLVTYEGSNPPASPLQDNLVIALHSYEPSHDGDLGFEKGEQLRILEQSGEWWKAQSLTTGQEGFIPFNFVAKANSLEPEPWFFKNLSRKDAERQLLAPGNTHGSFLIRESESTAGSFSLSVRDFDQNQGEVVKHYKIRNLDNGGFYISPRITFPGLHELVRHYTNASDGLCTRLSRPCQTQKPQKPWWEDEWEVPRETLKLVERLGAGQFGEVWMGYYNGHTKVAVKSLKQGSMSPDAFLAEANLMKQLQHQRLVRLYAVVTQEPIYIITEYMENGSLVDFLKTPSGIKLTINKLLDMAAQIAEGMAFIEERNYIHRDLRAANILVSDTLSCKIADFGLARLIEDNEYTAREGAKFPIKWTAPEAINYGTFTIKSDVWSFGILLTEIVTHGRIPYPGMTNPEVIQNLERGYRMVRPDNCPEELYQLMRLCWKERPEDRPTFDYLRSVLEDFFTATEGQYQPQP
# Sequence of Mast/stem cell growth factor receptor Kit (Homo sapiens) (P10721 whole entry): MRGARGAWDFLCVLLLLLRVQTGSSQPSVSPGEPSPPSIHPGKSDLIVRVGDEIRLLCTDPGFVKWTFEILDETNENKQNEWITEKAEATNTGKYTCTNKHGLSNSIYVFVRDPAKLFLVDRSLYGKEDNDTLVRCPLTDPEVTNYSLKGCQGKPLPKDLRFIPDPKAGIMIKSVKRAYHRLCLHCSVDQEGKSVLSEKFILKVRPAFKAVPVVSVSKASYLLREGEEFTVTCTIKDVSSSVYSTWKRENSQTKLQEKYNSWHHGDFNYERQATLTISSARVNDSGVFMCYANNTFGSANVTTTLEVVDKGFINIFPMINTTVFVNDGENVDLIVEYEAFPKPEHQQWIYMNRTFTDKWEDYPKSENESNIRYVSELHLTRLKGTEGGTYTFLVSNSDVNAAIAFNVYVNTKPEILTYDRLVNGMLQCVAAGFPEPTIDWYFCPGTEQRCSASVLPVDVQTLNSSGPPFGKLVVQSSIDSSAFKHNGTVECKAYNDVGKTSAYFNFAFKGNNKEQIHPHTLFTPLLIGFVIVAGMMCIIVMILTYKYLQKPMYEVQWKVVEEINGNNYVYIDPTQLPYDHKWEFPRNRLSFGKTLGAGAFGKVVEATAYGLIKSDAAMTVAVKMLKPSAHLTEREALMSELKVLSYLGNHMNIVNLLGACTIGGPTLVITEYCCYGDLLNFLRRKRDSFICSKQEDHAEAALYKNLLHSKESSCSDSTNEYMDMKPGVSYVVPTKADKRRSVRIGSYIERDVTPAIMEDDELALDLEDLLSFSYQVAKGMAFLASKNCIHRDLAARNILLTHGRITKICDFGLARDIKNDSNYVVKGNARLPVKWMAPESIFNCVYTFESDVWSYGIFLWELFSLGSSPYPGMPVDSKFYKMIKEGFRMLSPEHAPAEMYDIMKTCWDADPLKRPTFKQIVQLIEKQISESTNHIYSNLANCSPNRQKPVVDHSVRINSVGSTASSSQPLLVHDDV
# Sequence of Mast/stem cell growth factor receptor Kit (Homo sapiens), P10721 [D816V] (P10721 whole entry D816V): as the sequence (P10721 whole entry) above, with D816V counted along it
# Sequence of Tyrosine-protein kinase JAK1 (Homo sapiens) (P23458 whole entry): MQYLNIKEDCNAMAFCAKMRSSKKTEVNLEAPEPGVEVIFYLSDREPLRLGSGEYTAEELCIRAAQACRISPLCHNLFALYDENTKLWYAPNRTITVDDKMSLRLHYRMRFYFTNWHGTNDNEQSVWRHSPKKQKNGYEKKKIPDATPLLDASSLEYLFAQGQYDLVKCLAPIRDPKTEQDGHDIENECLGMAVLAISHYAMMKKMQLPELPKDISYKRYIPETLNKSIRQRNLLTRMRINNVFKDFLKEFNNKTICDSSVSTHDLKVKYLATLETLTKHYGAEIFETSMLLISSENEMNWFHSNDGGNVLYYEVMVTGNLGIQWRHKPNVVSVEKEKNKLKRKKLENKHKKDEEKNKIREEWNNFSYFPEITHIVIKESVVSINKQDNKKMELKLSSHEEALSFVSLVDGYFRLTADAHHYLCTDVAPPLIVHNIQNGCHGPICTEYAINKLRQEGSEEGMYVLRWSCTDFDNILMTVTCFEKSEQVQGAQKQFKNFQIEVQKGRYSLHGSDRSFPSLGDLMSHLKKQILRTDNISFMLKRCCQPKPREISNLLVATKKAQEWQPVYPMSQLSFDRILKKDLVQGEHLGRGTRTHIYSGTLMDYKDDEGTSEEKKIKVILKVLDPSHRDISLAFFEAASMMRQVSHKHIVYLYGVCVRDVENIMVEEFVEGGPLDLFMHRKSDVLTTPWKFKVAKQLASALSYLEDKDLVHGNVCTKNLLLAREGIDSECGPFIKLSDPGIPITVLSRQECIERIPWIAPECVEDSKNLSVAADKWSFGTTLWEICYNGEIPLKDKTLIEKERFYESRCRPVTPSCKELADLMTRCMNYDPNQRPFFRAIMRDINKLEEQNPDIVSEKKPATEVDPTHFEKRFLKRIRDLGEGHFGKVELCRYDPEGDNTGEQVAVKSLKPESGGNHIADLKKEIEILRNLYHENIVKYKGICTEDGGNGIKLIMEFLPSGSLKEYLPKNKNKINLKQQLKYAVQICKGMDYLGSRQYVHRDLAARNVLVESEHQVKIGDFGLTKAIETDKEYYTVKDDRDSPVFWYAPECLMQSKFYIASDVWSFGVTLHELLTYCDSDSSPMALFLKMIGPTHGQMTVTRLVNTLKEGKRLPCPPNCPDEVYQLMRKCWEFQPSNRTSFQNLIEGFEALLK
# Sequence of Mast/stem cell growth factor receptor Kit (Homo sapiens), P10721 [T670I] (P10721 whole entry T670I): as the sequence (P10721 whole entry) above, with T670I counted along it
# Sequence of Mast/stem cell growth factor receptor Kit (Homo sapiens), P10721 [V560G] (P10721 whole entry V560G): as the sequence (P10721 whole entry) above, with V560G counted along it
Compound,inhibition [1] [%],inhibition [2] [%],inhibition [3] [%],inhibition [4] [%],inhibition [5] [%],inhibition [6] [%],inhibition [7] [%],inhibition [8] [%],inhibition [9] [%],inhibition [10] [%],inhibition [11] [%],inhibition [12] [%],inhibition [13] [%],inhibition [14] [%],inhibition [15] [%],inhibition [16] [%],inhibition [17] [%],inhibition [18] [%],inhibition [19] [%],inhibition [20] [%]
Cc1ccc2c(-c3ccnc(Nc4ccc5c(c4)OCCO5)n3)c(-c3ccc(C(F)(F)F)cc3)nn2n1,1.1,1.09,1.09,0.16,-1.16,-2.23,1.23,-0.67,2.81,-0.52,2.39,-1.16,0.16,-0.41,-0.07,0.29,0.88,1.9,8.08,0.85
NS(=O)(=O)c1ccc(N/N=C2\C(=O)Nc3ccc(Cl)cc32)cc1,4.1,4.77,11.7,1.28,1.55,-2.01,1.21,1.7,16.9,41.3,89.8,1.33,3.24,5.37,41.2,2.89,30.3,1.35,3.7,3.2
Nc1nccc(-c2c(-c3ccc(F)cc3)nn3cc(C(F)(F)F)ccc23)n1,0.43,-0.26,1.9,-0.24,-1.98,-1.7,-0.29,0.31,0.56,-1.06,1.1,1.51,-0.82,-0.08,-0.07,1.43,0.2,2.62,4.27,1.83
CN1CCN(C(=O)c2ccc(NC(=O)Nc3ccc(N(C)c4ccnc(Nc5ccc(CS(C)(=O)=O)cc5)n4)cc3)cc2)CC1,38.7,2.49,20.6,3.54,49.7,-1.34,26.2,21.4,69.2,65.6,88.5,1.27,2.73,10.6,58.7,75.1,93.2,5.01,23.9,2.61
NC(=O)c1sc(-n2cnc3ccccc32)cc1OCc1ccccc1Br,2.17,4.07,3.98,1.97,2.84,-2.53,0.23,0.79,13.6,5.61,5.34,2.22,4.99,1.31,4.08,-5.3,-0.34,3.94,5.49,4.25
Nc1nccc(-c2c(-c3ccc(F)cc3)ncn2CCCN2CCOCC2)n1,2.18,2.73,17.8,1.23,0.43,-0.85,-0.57,4.12,11.2,3.2,11.4,5.23,5.35,5,0.35,-0.56,1.5,2.05,7.4,2.33
CN(C)C(=O)O[C@H]1CN[C@H](C#Cc2cc3ncnc(Nc4ccc(OCc5cccc(F)c5)c(Cl)c4)c3s2)C1,1.42,2.35,4.66,1.84,1.89,-0.68,1.63,4.69,9.06,2.32,3,2.35,-1.14,1.09,0.88,0.04,2.8,1.92,3.02,1.7
COc1ccc2ncnc(Nc3ccc(OCc4ccccc4)cc3)c2c1,1.7,1.35,3.3,1.02,0.06,0.27,0.67,1.51,3,3.24,9.52,2.81,0.98,0.74,2.49,-1.68,0.69,1.39,7.05,2.27
Cc1ccc(Nc2ccnc(Nc3cccc(C(N)=O)c3)n2)cc1O,0.3,5.16,32.7,5.29,45.8,-4.07,14,76.9,90.7,8.57,42.7,14.9,54.3,2.19,5.43,3.09,21.1,29.2,72.2,4.36
Cc1ccc2c(-c3ccnc(Nc4cccc(C(F)(F)F)c4)n3)c(-c3ccccc3)nn2n1,1.69,6.27,4.74,1.01,2.03,-1.71,-2.26,17.7,69.3,9.72,47.6,0.01,6.47,2.51,3.44,2.8,10.7,8.54,42,4.14
CCS(=O)(=O)c1ccc(OC)c(Nc2ncc(-c3cccc(OC)c3)o2)c1,5.9,-0.79,-4.39,0.87,1.58,-1.19,5.85,48.4,73.2,73.4,97,0.77,7.53,10.8,67.6,3.11,38.3,11.7,47.6,1.67
NS(=O)(=O)c1ccc(NC=C2C(=O)Nc3ccc4ncsc4c32)cc1,15.1,9.37,50.7,2.72,23.6,22.7,63.7,60.5,71,68.4,94.3,8.42,31,19.8,67.2,1.8,32,5.47,30.9,4.74
Cc1ccc(O)cc1Nc1ccnc2ccc(S(C)(=O)=O)cc12,1.21,3.67,11.8,1.33,2.12,-1.23,0.26,70.1,71.1,13.2,48.2,38.2,84.5,4.38,8,8.1,53.7,86.3,97.1,4.66
CCS(=O)(=O)c1ccc(OC)c(Nc2nccc(N(C)c3ccc4c(C)n[nH]c4c3)n2)c1,1.96,3.52,5.13,1.45,-0.31,-1.93,-1.6,78.7,76.8,44.2,88.5,6.18,23.9,5.56,6.79,0.4,11.8,26.2,60.2,7.51
